Reference: paper PMC7819943, “Rice protein-binding microarrays: a tool to detect cis-acting elements near promoter regions in rice”
In all, about 39,000 sequences were measured (“fluorescence intensity (a.u.)”: median about 4,300, highest 2% from about 39,000 on). What follows is part of a selection rich in the highest values, with near analogues and random picks from the rest.

Biological target: T1, OsSMF1 (Oryza sativa, UniProt Q6ZLB0 1-436)
T1 sequence: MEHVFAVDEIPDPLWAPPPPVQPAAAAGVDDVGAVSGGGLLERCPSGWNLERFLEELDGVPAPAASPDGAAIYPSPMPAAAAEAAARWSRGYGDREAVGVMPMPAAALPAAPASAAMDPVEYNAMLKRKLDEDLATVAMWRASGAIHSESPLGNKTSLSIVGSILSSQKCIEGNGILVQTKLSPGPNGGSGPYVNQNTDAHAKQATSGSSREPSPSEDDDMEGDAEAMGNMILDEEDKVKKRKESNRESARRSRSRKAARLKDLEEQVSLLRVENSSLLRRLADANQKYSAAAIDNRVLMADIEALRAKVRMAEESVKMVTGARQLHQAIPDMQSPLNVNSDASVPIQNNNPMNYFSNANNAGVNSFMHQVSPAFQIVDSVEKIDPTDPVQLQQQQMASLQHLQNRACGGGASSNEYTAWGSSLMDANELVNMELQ
Assay: protein-binding microarray (RPBM); PBS, 2% BSA, 51.3 ng/ul salmon testes DNA, 50 uM zinc acetate, 200 nM TF, 25 C, 1 h; high values mean tight binding
Settings: protein: recombinant; tags: N-terminal polyhistidine and DsRed monomer fusion (pET32a); chain copies: 2; label: CyDye5-dUTP incorporated in the synthesized complementary strand; 3' TTTTT single-stranded linker to array surface; dsDNA, one strand shown
Method in brief: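 Binding signal is reported as fluorescence intensity per feature (arbitrary units) from an Axon 4000B scanner. Incubation used 200 nM of each Ni–NTA-purified, N-terminally polyhistidine- and DsRed-fused transcription factor from E. coli BL21-CodonPlus on a double-stranded custom Agilent array for 1 h at 25 °C, with 50 µM zinc acetate in the buffer, followed by washing.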

| Sequence | binding signal |
| --- | --- |
| ACCGCCATGTAGGTGCCACGTCATCGCCACGTGGAACGAACGGAGTCACCTAGTGCAG | 32700 fluorescence intensity (a.u.) |
| GTCTGGATCAGAGCTGTCCACATTGGTTGTATTCCTCTTTCGGAGTCACCTAGTGCAG | 3620 fluorescence intensity (a.u.) |
| GTTTTGACCCGGTTTTGGTCTACGTGGCGCTGAGTCAGCGCGGAGTCACCTAGTGCAG | 29900 fluorescence intensity (a.u.) |
| GAGGAGTGGGAGGAAAATGAGTGGTGGGGAAAGGATAGGGCGGAGTCACCTAGTGCAG | 4150 fluorescence intensity (a.u.) |
| AACACGAAAATGAAAGGGAGGGGCTTTCCTTAGCGATTAACGGAGTCACCTAGTGCAG | 3830 fluorescence intensity (a.u.) |
| GCCGTTAGTGCCACGTGGCGCCTTCCCATTCGACCGCCGCCGGAGTCACCTAGTGCAG | 37400 fluorescence intensity (a.u.) |
| ACTATTTCTCCAGATAGTAGTAGTAACTCTTACGTCATGGCGGAGTCACCTAGTGCAG | 4910 fluorescence intensity (a.u.) |
| GTACTCCGTACTAGTAGTGGCACTCAATGTTCGGTATCTGCGGAGTCACCTAGTGCAG | 50200 fluorescence intensity (a.u.) |
| CCCAGGGAGGCCAAACTACAAAGGCGATGCTTTCTACACACGGAGTCACCTAGTGCAG | 41500 fluorescence intensity (a.u.) |
| AGCAACCAAATCTTCCCAATTCTCACTTGCTCCTAGATACCGGAGTCACCTAGTGCAG | 3840 fluorescence intensity (a.u.) |
| TCAAGTCATGAATTCTCCTATTTCAAGTCACTTCAGAAGTCGGAGTCACCTAGTGCAG | 3330 fluorescence intensity (a.u.) |
| CGTTGGGCTCAAGGGGAGGGATATCTATCTAACAGTAACACGGAGTCACCTAGTGCAG | 4110 fluorescence intensity (a.u.) |
| GATTCTTCTATGTGGCATGAGGTAACCCTGGGTCGGCTTGCGGAGTCACCTAGTGCAG | 4110 fluorescence intensity (a.u.) |
| CATAACAACCACTAAAACATTATGAATATTTTGTACATACCGGAGTCACCTAGTGCAG | 22800 fluorescence intensity (a.u.) |
| CAATGCTAGCCGCGCAATCTGCGCGGGCCACCATGCTATTCGGAGTCACCTAGTGCAG | 3430 fluorescence intensity (a.u.) |
| TGTGAGCACGGATCGACGATGAAAACAGACGAAGAACATTCGGAGTCACCTAGTGCAG | 27400 fluorescence intensity (a.u.) |
| TGCACTATTCTATATTATATTATGCAAGTTTATTTTACGACGGAGTCACCTAGTGCAG | 3260 fluorescence intensity (a.u.) |
| GCCAGGCGACGCGACGAGTCAGCTCAGCTCGCGCCCGCGGCGGAGTCACCTAGTGCAG | 3700 fluorescence intensity (a.u.) |
| CCGGATCGAATTGCCACGTAAGCGTCACGTCACTGCCACACGGAGTCACCTAGTGCAG | 17100 fluorescence intensity (a.u.) |
| CCTGAAGTTCTAGATGTTGATTTTGTCATGATGATCTAATCGGAGTCACCTAGTGCAG | 4580 fluorescence intensity (a.u.) |
| TTACGATATAGTGTGCCAATTGGCACACCTACATTTTAGTCGGAGTCACCTAGTGCAG | 45700 fluorescence intensity (a.u.) |
| CGTCGCCTCGCCTCGTCACGGCCGCCTCCGCCATCGCCTCCGGAGTCACCTAGTGCAG | 6060 fluorescence intensity (a.u.) |
| GCAGCCATTTACGCTTTCCACGTCAGTGCATGATGGAGTACGGAGTCACCTAGTGCAG | 16800 fluorescence intensity (a.u.) |
